Hits are enriched below; roughly 2.3% of the tested compounds scored in any of these assays.
Mm-Cpn inhibitor: inhibitors of Methanococcus maripaludis chaperonin TRiC (MmCpn) | Potency, µM (series often up to 76.9 µM), for the others: at the top dose activity, negative = inhibition, most hits filed as inhibitors | purified Mm-Cpn ATPase, ADP Transcreener TR-FRET | AID 504842 | 330,000 compounds, 0.031% hits; further: potency means the concentration at half of the fitted maximal effect; on the % scale 0 is the no-effect control and ±100 the full control effect; nearly all actives have a fitted effect of over 80% in size
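Eu-cryptate anti-ADP/ADP-d2 competition gives a ratio inversely related to ADP. Enzyme at 25 nM was pre-exposed to compound for 10 min, then given 10 uM ATP for 30 min, 37°C throughout.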
Abeta yeast res: compounds reversing amyloid beta toxicity in yeast. yeast expressing A-beta42, growth rescue, OD600, 48 h; response scale: 0% DMSO, 100% iron-clioquinol control. Potency, µM (top dose mostly 46.1 µM), usual class: activators. 410,000 compounds, 0.063% hits; further: potency means the concentration at half of the fitted maximal effect; nearly all actives have a fitted effect of over 55% in size
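Growth rescue measured by 600 nm absorbance after 48 h yeast culture at 30 C with compound. Values normalized between DMSO and an equimolar ferric chloride plus clioquinol control.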
CCT modulator: changes cytosolic chaperonin activity; purified chaperonin ATPase assay, HTRF ADP detection, 30 min; activity change, % (no concentration beside the values), hits read low; 360,000 compounds, 0.3% hits; AID 651819; in the data active means activity change below about -30%; further: on the % scale 0 is the no-effect control and ±100 the full control effect
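We incubate TRiC, 40 or 20 nM final, with library compounds at 76 uM and 10 uM ATP for 30 min at 37 °C. ADP formed is detected with Transcreener HTRF reagents after 30 min at room temperature.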
TDP-43 yeast inh: TDP-43 toxicity inhibition in yeast. TDP-43 expressing yeast growth rescue, BacTiter-Glo, 24 h. 410,000 compounds, 1.8% hits. Potency, µM (highest dose often 46.1 µM), for inactives: at the highest dose growth rescue (activation), hits mostly activators; further: potency means the concentration at half of the fitted maximal effect; % of control where 0% means no effect; nearly all actives have a fitted effect of over 50% in size
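Growth rescue of TDP-43-toxic yeast measured as ATP luminescence (BacTiter-Glo). Cells grown to mid-log in raffinose, induced in galactose at OD600=0.02, exposed to compound 24 hr at 30 deg C.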
FUS yeast rescue: suppressors of FUS proteinopathy in yeast | Potency, µM (series often up to 76.6 µM), actives largely listed as activators | 390,000 compounds, 0.24% hits | S. cerevisiae FUS-expressing, growth rescue, OD600, 24 h;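 further: potency means the concentration at half of the fitted maximal effect; plate controls were DMSO vehicle for no effect and reference control for full effect; nearly all actives have a fitted effect of over 55% in size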
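S. cerevisiae expressing FUS from galactose induction served as the toxicity model. Growth after 24hr at 30C, read as absorbance at 600 nm, indicates suppression of toxicity; compounds dosed at several concentrations.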
aSyn rescue: alpha-synuclein toxicity inhibition in yeast; Potency, µM (series often up to 46.1 µM), for the others: at the top dose growth rescue (activation), most hits filed as activators; AID 652106; Yeast expressing alpha-synuclein, growth rescue, BacTiter-Glo, 24 h; 370,000 compounds, 0.14% hits; further: potency means the concentration at half of the fitted maximal effect; % of control where 0% means no effect; nearly all actives have a fitted effect of over 65% in size
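Readout is rescue of growth in alpha-synuclein-expressing yeast, so inhibitors of toxicity appear as activators. Growth after 24 hr at 30 deg C in galactose medium is quantified by luminescence.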
* marks the source's active call; other numbers are inactive results. Unless noted, the call rests on the fitted dose curve; in most records, active means well fitted curve in the direction sought with a large enough effect; inconclusive means small, poorly fitted or top-dose-only effect, or another doubt; inactive means no such curve, though single readings can be large; an effect the other way counts as inactive or inconclusive.

Results for Cn1ncc2c(N3CCN(c4ccccc4F)CC3)ncnc21 ?
Mm-Cpn inhibitor: 1%; Abeta yeast res: inactive; CCT modulator: 1; TDP-43 yeast inh: 13µM*; FUS yeast rescue: inactive; aSyn rescue: 6%

Results for Cc1ccc(S(=O)(=O)N2CC[C@@]3(Cc4ccccc4)Cc4ccccc4C[C@@H]23)cc1 ?
FUS yeast rescue: inactive

What do the screens show for `Clc1cccc(CNc2ccn3nc(-c4cccc(Cl)c4)cc3n2)c1`?
Abeta yeast res: inconclusive; CCT modulator: 0; TDP-43 yeast inh: 11µM*; FUS yeast rescue: inactive; aSyn rescue: 25%

What do the screens show for `Nn1c(SCC(=O)NC2CCCCC2)nnc1-c1n[nH]c2c1CCC2`?
FUS yeast rescue: inactive

How did NC(=O)c1ccccc1N/C=C/C(=O)c1ccco1 do in these assays?
Mm-Cpn inhibitor: -3%; Abeta yeast res: inactive; CCT modulator: -60*; TDP-43 yeast inh: 8%; FUS yeast rescue: inactive; aSyn rescue: 26%

How did COc1ccc(C=O)cc1COc1ccc([N+](=O)[O-])c(C)c1 do in these assays?
Mm-Cpn inhibitor: 0%; Abeta yeast res: inactive; CCT modulator: -1; TDP-43 yeast inh: inconclusive; FUS yeast rescue: inactive; aSyn rescue: 23%

What do the screens show for `COc1ccc(N2CCN(C(=O)CSc3nc4ccccc4nc3Cc3ccc(Cl)cc3)CC2)cc1`?
Abeta yeast res: inactive; TDP-43 yeast inh: -6%; FUS yeast rescue: 32µM*

What do the screens show for `Cc1ccccc1-n1nc(CO)c(C(=O)NCc2cccnc2)n1`?
Abeta yeast res: inactive; TDP-43 yeast inh: 16%; FUS yeast rescue: inactive

What do the screens show for `CN(C(=O)c1cccc(NC(=O)Cc2ccc([N+](=O)[O-])cc2)c1)C1CCCCC1`?
Mm-Cpn inhibitor: 2%; Abeta yeast res: inactive; CCT modulator: 1; TDP-43 yeast inh: 12%; FUS yeast rescue: inconclusive; aSyn rescue: 2%

What do the screens show for `CCN1C(=O)[C@H]2[C@@H](c3ccc(-c4ccc(Cl)c(Cl)c4)cc3)N3CCCC[C@@]3(C(=O)OC)[C@H]2C1=O`?
Mm-Cpn inhibitor: -7%; Abeta yeast res: inactive; CCT modulator: 2; TDP-43 yeast inh: 13%; FUS yeast rescue: inactive; aSyn rescue: inconclusive

How did CC(C)COC(=O)NCCCOC(=O)Nc1ccccc1 do in these assays?
Mm-Cpn inhibitor: 3%; Abeta yeast res: inactive; CCT modulator: -1; TDP-43 yeast inh: 18%; FUS yeast rescue: inactive; aSyn rescue: 3%

What do the screens show for `O=C(COc1ccc(C(=O)c2ccc(F)cc2)cc1)NCc1ccc(F)cc1`?
Mm-Cpn inhibitor: -2%; Abeta yeast res: inactive; CCT modulator: -1; TDP-43 yeast inh: 20µM*; aSyn rescue: 7%

What do the screens show for `O=C(CCn1c(=O)c2cccn2c2cccnc21)N1CCN(c2ccccc2)CC1`?
Abeta yeast res: inactive; TDP-43 yeast inh: 17%; FUS yeast rescue: inactive

How did CC1Cc2cc(S(=O)(=O)NCc3ccccc3Cl)ccc2N1C(=O)C1CCC1 (stereo not given) do in these assays?
Abeta yeast res: inactive; TDP-43 yeast inh: 27%; FUS yeast rescue: inactive

Results for COc1cc(OC)c(C2SCCCS2)cc1OC ?
Mm-Cpn inhibitor: 2%; Abeta yeast res: inactive; CCT modulator: -1; TDP-43 yeast inh: 35µM*; aSyn rescue: 0%

Results for CCN(CCCNC(=O)c1cc2cc3cc(C)ccc3nc2s1)c1cccc(C)c1 ?
Abeta yeast res: inactive; TDP-43 yeast inh: 0%; FUS yeast rescue: 32µM*

How did COc1cc(/C=C/C(=O)c2ccc3c(c2)OCCO3)cc(Br)c1OCC(=O)N(C)C do in these assays?
Mm-Cpn inhibitor: -7%; Abeta yeast res: inactive; CCT modulator: 0; TDP-43 yeast inh: 25µM*; FUS yeast rescue: inconclusive; aSyn rescue: 11%

Results for Cc1ccc(S(=O)(=O)N2CCN(Cc3cccc(F)c3)CC2)cc1 ?
Abeta yeast res: inactive; CCT modulator: -1; TDP-43 yeast inh: -13%; FUS yeast rescue: inactive; aSyn rescue: 10%

Results for COc1cccc(N2CCN(c3ncnc4c3nc3n4CCCCC3)CC2)c1 ?
Abeta yeast res: inactive; TDP-43 yeast inh: 18µM*; FUS yeast rescue: inconclusive

How did CCCCC(=O)N1CCc2cc(OC)c(OC)cc2C1COc1ccc(C(=O)OCC)cc1 (stereo not given) do in these assays?
Abeta yeast res: inactive; TDP-43 yeast inh: 22µM*; FUS yeast rescue: inconclusive; aSyn rescue: 23%

How did COc1cc(OC)c(C#N)c(S(=O)(=O)Cc2ccccc2)c1 do in these assays?
Mm-Cpn inhibitor: 0%; Abeta yeast res: inactive; CCT modulator: -3; TDP-43 yeast inh: -7%; FUS yeast rescue: inactive; aSyn rescue: 0%

Results for Cc1ccc(-n2ncc(C(=O)NCc3cccs3)c2C2CCN(C(=O)OC(C)(C)C)CC2)c(C)c1 ?
Abeta yeast res: inactive; TDP-43 yeast inh: inconclusive; FUS yeast rescue: inconclusive

How did CCc1ccc(NC(=O)Cn2ncc3c(C)n(Cc4cccc(Cl)c4)c(C)c3c2=O)cc1 do in these assays?
Abeta yeast res: inactive; TDP-43 yeast inh: 0%; FUS yeast rescue: inactive

How did CCOc1ccccc1NC(=O)Nc1cc2c(cc1N1CCCCC1)n(CC)c(=O)n2CC do in these assays?
Abeta yeast res: inactive; TDP-43 yeast inh: 0%; FUS yeast rescue: inactive

Results for COc1ccc(S(=O)(=O)n2c([N+](=O)[O-])cnc2C)cc1OC ?
Mm-Cpn inhibitor: 1%; Abeta yeast res: inactive; CCT modulator: 2; TDP-43 yeast inh: -15%; FUS yeast rescue: inactive; aSyn rescue: -2%

Results for Cc1ccc2c(c1)nnn2C1CCN(C(=O)C2CCCCC2)CC1 ?
Mm-Cpn inhibitor: -1%; Abeta yeast res: inactive; CCT modulator: 1; TDP-43 yeast inh: 20µM*; FUS yeast rescue: inactive; aSyn rescue: 4%

How did CCN=c1scc(-c2ccco2)n1/N=C/c1ccc(OC)c(O)c1 do in these assays?
Abeta yeast res: inactive; CCT modulator: 0; TDP-43 yeast inh: inconclusive; aSyn rescue: -3%

How did O=C([C@@H]1C[C@H]1c1ccccc1)N1CCC(Oc2cccnc2)CC1 do in these assays?
FUS yeast rescue: inactive

How did Cc1c(C(=O)OC2CCCC2C)[nH]c2c1C(=O)CCC2 (stereo not given) do in these assays?
Mm-Cpn inhibitor: 0%; Abeta yeast res: inactive; CCT modulator: 1; TDP-43 yeast inh: 20µM*; FUS yeast rescue: inactive; aSyn rescue: -13%

Results for Cc1ccc(/C(N)=N/OC(=O)c2ccc(C)cc2Cl)cc1 ?
Mm-Cpn inhibitor: 5%; Abeta yeast res: inactive; CCT modulator: -2; TDP-43 yeast inh: 4µM*; aSyn rescue: -37%

Screens deposited in PubChem BioAssay by National Center for Advancing Translational Sciences (NCATS).
